Among the data in PubChem BioAssay AID1445 (SRMLSC, 2008) are inhibition values, retold here.

SMILES strings stand for the structures. Out of some 220,000 compounds screened, about 910 (0.41%) were called active. The sample as a whole holds a higher share of actives than the screen did. Potency and affinity values are given separately. A number with no mark means an inactive call.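 How the source made its calls: active means primary inhibition above the hit cutoff, then over 50% inhibition at one or more dose response concentrations (cut at about 23% in these data, passing the limit was not always enough); inconclusive means conflicting primary data, or primary hits not chosen for dose response; inactive means low primary inhibition, or under 50% at every dose.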

In general, inhibition refers to the relative decrease from the control value, in per cent.

This experiment deals with Aminopeptidase N (Plasmodium falciparum (isolate 3D7)) (UniProt O96935). Kind of experiment: P. falciparum M1AAP inhibitors, biochemical, fluorogenic H-Leu-NHMec substrate, 1536-well (AID 1445).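 Further: plate controls were DMSO full reaction for no effect and no enzyme background for full effect.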 To be noted: recombinant M1AAP, H-Leu-NHMec fluorogenic kinetic assay; at 30 µM, stronger effect = higher value unless noted.
Aminopeptidase N (Plasmodium falciparum (isolate 3D7)), sequence (O96935 whole entry, looked up): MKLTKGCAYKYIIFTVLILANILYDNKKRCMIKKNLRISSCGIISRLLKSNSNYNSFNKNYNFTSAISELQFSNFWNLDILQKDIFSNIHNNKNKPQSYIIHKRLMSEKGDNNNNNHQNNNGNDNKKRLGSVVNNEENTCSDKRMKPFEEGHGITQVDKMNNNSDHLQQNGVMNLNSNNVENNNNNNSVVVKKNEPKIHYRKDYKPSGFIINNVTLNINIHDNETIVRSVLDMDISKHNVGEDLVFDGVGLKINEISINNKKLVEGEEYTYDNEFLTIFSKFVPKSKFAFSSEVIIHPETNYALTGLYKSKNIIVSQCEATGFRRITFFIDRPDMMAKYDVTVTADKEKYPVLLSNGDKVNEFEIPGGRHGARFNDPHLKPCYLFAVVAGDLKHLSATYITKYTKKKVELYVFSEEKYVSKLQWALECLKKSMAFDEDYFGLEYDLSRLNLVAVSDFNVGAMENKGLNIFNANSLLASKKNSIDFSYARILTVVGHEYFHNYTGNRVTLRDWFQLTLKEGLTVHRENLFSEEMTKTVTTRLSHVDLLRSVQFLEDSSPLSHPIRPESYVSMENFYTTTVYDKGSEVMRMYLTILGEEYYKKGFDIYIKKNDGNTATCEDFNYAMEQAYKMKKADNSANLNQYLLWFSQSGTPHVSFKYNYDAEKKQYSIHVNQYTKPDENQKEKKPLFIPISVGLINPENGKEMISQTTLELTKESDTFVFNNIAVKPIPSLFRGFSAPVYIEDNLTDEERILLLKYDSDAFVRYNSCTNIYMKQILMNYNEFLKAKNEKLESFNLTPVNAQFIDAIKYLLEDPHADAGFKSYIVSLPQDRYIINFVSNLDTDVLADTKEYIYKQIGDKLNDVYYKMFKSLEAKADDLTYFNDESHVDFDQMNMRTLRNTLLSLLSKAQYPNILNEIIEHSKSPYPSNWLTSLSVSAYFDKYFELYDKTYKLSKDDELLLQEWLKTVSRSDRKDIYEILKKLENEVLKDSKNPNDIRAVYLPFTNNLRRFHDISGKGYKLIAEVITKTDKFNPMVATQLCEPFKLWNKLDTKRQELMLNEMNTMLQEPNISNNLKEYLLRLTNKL
Turning to `Cc1cccc(NC(=O)CSc2nc(-c3ccccc3)c(C#N)c(=O)[nH]2)c1C`, the inhibition was 14.7%.

As for `COc1ccc(NC(=O)C2C(=O)N(C)C3(C)CC2c2ccccc2O3)cc1` (stereo not given), the inhibition was 9.89%.

With `O=C1CCC(=O)N1N1C(=O)C2C3c4ccccc4C(c4ccccc43)C2C1=O` (stereo not given), the inhibition is 0.65%.

For the molecule `Cn1c(CNC(=O)c2ccccc2)nnc1SCC(=O)Nc1nccs1`, the inhibition is 0.84%.

Take `CCOP(=O)(OCC)/C(C#N)=C/c1cc(OC)ccc1OC`: the inhibition was 1.01%.

On to `CC(C(=O)O)N1C(=O)/C(=C/C=C/c2ccco2)SC1=S` (stereo not given), for which the inhibition was 10.5%.

Take `COc1cc(-c2nc3ccc4ccccc4c3c3c2CCC3)ccc1O`: the inhibition is 8.66%.

Take `O=C(O)Cc1c(-c2ccccc2)c2cc(Br)ccc2[nH]c1=O`: the inhibition was 22.3%.

With `COC(=O)c1cc(NC(=S)N2CCN(C(=O)C3CCCO3)CC2)cc(C(=O)OC)c1` (stereo not given), the inhibition is -0.88%.

With `Cc1ccc(S(=O)(=O)NCC(=O)N(CC(=O)NCC2CCCO2)C2CCCC2)cc1` (stereo not given), the inhibition was 4.45%.

Turning to `CS(=O)(=O)C1=NSC2=NC(=O)/C(=C\c3cccn3-c3ccccc3Cl)C(=N)N21`, the inhibition was 12.3%.

As to `O=C(N/N=C(\Cc1ncc[nH]1)c1ccccc1)c1ccccc1`, the inhibition is 19.5%.

With `Cc1noc(NC(=O)c2ccccc2C(F)(F)F)c1C#N`, the inhibition was -0.81%.

Turning to `COc1ccccc1N1CCN(c2nc3ccccc3nc2C(C#N)C(=O)OC(C)C)CC1` (stereo not given), the inhibition is 1.03%.

With `Nc1nnc(CSc2ccc(Cl)cc2)s1`, the inhibition is -0.69%.

As for `CCC(=O)c1cc2c(C)cc(=O)oc2c(C)c1O`, the inhibition was 4.77%.

`CC1=C(C#N)C(=O)NC(=O)/C1=C\c1ccc(-c2cc(C)c(C)cc2[N+](=O)[O-])o1`: the inhibition is 11.9%.

With `NC(N)=Nc1nc(-c2ccccc2)c2ccccc2n1`, the inhibition was 5.22%.

In the case of `COc1ccc(OC)c2c1sc(=NC(=O)C1CC1)n2C`, the inhibition is 2.25%.

For `COc1cc(/C=C/C(=O)O)cc(S(=O)(=O)Nc2ccc3c(c2)OCO3)c1OC`, the inhibition is 10.2%.

For the molecule `COc1cc(/C=C/C(=O)O)cc(S(=O)(=O)Nc2cccc(SC)c2)c1OC`, the inhibition is 9.82%.

Turning to `COc1cccc(Cn2nnc(C(=O)Nc3cc(C)ccc3OC)c2N)c1`, the inhibition was 7.36%.

As for `CCOc1cc(/C=C2\SC(=Nc3ccc(F)cc3)N(c3ccc(F)cc3)C2=O)ccc1OCC(=O)O`, the inhibition is 16.8%.

`CCC(C)NC(=O)C1CCN(S(=O)(=O)c2ccc(OC)cc2)CC1` (stereo not given): the inhibition was 4.22%.

For `CCN(CC)c1ccc(/C=C2/C(=O)ON=C2C)cc1`, the inhibition was 15.8%.

Regarding `CCOC(=O)N(C)OC(=O)Nc1ccc(Cl)c(Cl)c1`, the inhibition is 24% (active).

As for `CC(C)(C)NC(=O)CN(C(=O)CS(=O)CC(=O)Nc1ccc(F)cc1)c1ccc(Cl)cc1` (stereo not given), the inhibition is 3.41%.

Turning to `CCc1cc2c(-c3ccccc3)cc(=O)oc2c(CN2CCOCC2)c1O`, the inhibition was 9.72%.

For the molecule `CCOc1cc(C2C(C(=O)OC(C)C)=C(C)NC3=C2C(=O)CCC3)cc([N+](=O)[O-])c1O` (stereo not given), the inhibition was 21.4%.

Regarding `COC(=O)c1cn(-c2ccccc2)c(=O)c2ccccc12`, the inhibition was 0.56%.

As for `COc1ccc2cc1Oc1ccc(cc1)C[C@H]1c3cc(c(OC)cc3CCN1C)Oc1c(OC)c(OC)cc3c1[C@H](C2)N(C)CC3`, the inhibition was 0.59%.

As to `CSc1ccc(-c2nnn(CC(=O)NCc3ccccc3)n2)cc1`, the inhibition was -1.85%.

Take `Cc1ccc(SCC(=O)Nc2ccccc2C(=O)O)cc1`: the inhibition was -0.6%.

Consider `Cc1ccc(OCC(=O)Nc2ccc(S(=O)(=O)Nc3ccccn3)cc2)cc1C`, for which the inhibition was -0.21%.

Turning to `CCC(=O)Nc1nc(C)c(-c2csc(Nc3ccc(S(=O)(=O)Nc4cc(C)on4)cc3)n2)s1`, the inhibition was 6.43%.

Consider `COc1cccc(-c2nnc(SCC3CNC(=O)O3)n2-c2ccc(Cl)cc2)c1` (stereo not given), for which the inhibition is 3.85%.

In the case of `CCOC(=O)C1CCN(C(=O)COc2ccc(N(C)S(=O)(=O)c3ccc(OCC)cc3)cc2)CC1`, the inhibition is -2.18%.

As for `COc1ccc(-c2csc(/C(C#N)=C\c3ccc(O)c([N+](=O)[O-])c3)n2)cc1OC`, the inhibition was 3.12%.

Turning to `O=C(CCN1C(=O)/C(=C/c2ccc(F)cc2)SC1=S)NNC(=O)c1ccncc1`, the inhibition is -9.67%.

As for `O=C(NN1C(=O)c2ccccc2NC1c1ccco1)c1ccc([N+](=O)[O-])cc1` (stereo not given), the inhibition was 8.9%.

As to `O=C1c2cc(S(=O)(=O)NCCO)ccc2-c2ccc(S(=O)(=O)NCCO)cc21`, the inhibition was 2.13%.

With `COc1ccccc1NC(=S)N1CCCC1`, the inhibition is 8.78%.

For the molecule `COc1ccccc1Nc1nc(N)nc(CN2CCC(C)CC2)n1`, the inhibition was 3.95%.

In the case of `Nc1nnc(CC(=O)N/N=C/c2ccc([N+](=O)[O-])cc2)s1`, the inhibition was 9.02%.

In the case of `COC(=O)Nc1ccc(=O)n(Cc2c(Cl)cccc2Cl)c1`, the inhibition was 4.71%.

`NC(=S)N=Nc1c(O)[nH]c2ccccc12`: the inhibition is 23.1%.

Turning to `Nc1nonc1-c1nc2ccccc2n1CC(=O)N/N=C\c1ccc(-c2ccc(Cl)cc2)o1`, the inhibition is -0.3%.

Turning to `Cc1cccc(C(=O)Nc2sc(C)c(-c3ccccc3)c2C#N)c1`, the inhibition is 3.54%.

Regarding `Cc1ccc(C2=NN(C(=O)CCC(=O)O)C(c3cccs3)C2)cc1` (stereo not given), the inhibition is -2.92%.

In the case of `Cn1c(C(=O)N2CCCC(C(=O)NCc3ccc4c(c3)OCO4)C2)cc2sccc21` (stereo not given), the inhibition is 5.35%.

As for `CC(=O)Oc1cc2oc(=O)c3c(c2cc1Cl)CCC3`, the inhibition is 38.1%.

On to `O=C(Nc1ccccc1)/C(=C/c1cccnc1)NC(=O)c1ccco1`, for which the inhibition is -3.98%.

For `CC1(C)Nc2ccccc2C(=O)N1NC(=O)c1ccccc1`, the inhibition is 22.7%.

As to `CC1C(c2ccccc2)N(C)C(c2ccccc2)CC1(O)c1ccccc1` (stereo not given), the inhibition was 16.7%.

For the molecule `Cn1c(CSc2nc3ccccc3n2C)nc2ccccc21`, the inhibition was -4.15%.

As to `CCOC(=O)c1c(-c2ccc(OC)cc2)csc1NC(=O)CSc1ccccc1`, the inhibition was 9.31%.

For the molecule `CCOc1ccccc1NC(=S)NCCCn1ccnc1`, the inhibition is -1.93%.

Take `COC(=O)N/N=C/c1cc(Br)ccc1O`: the inhibition is 17.8%.

For the molecule `CC1=NN(C(=O)Cc2ccc([N+](=O)[O-])cc2)C(O)(c2cccnc2)C1` (stereo not given), the inhibition was 7.72%.

On to `Cc1nc2cc(F)ccc2n1C1CCN(C(=O)c2c(F)cccc2F)CC1`, for which the inhibition is 5.28%.
